Screens (PubChem)
Most compounds without a hit are left out; they make up all but 0.81% or so of the library.
NR2F2 inh – NR2F2 (human) inhibition, primary screen; P24468; HEK293T NGFI-A luciferase reporter, luminescence; inhibition, % at 8.6 µM; hit rate 0.7% among 370,000;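 active means inhibition above a per-plate cutoff, mean inhibition of test wells between control levels plus 3 SD, cut at about 38% in these data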;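 further: cells cotransfected with COUP-TFII expression vector driving the NGFI-A reporter; 0% = median of COUP-TF2 test wells and 100% = reporter-only cells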
SRC1 inh – inhibitors of human steroid receptor coactivator 1 (SRC1). HEK293 GAL4-SRC1 luciferase reporter, luminescence. hit rate 0.12% among 360,000. AID 588354. Q15788. inhibition, % at 3.6 µM;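 active means inhibition above the campaign mean plus 3 SD, with each screening campaign given its own cutoff, cut at about 60% in these data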;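 further: 0% = DMSO treated cells and 100% = gossypol at 36 µM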
SRC3 inh – inhibitors of human steroid receptor coactivator 3 (SRC3) | HEK293 GAL4-SRC3 luciferase reporter, luminescence | inhibition, % at 3.6 µM | hit rate 0.17% among 360,000;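 active means inhibition above a per-campaign cutoff, the mean of all compounds plus 3 SD, cut at about 60% in these data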;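 further: 0% = DMSO-treated cells and 100% = gossypol-treated cells at 36 µM; higher means less SRC3-driven luciferase light from the GAL4 reporter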
LRH-1 inv ag – NR5A2 inverse agonism in reporter assay; O00482; hit rate 0.13% among 360,000; inhibition, % at 3.6 µM; HEK293T StAR-luciferase reporter, LRH-1 transfected, 24 h;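 active means inhibition above the mean inhibition of all tested compounds plus 3 SD, cut at about 73% in these data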;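 further: 0% = DMSO wells and 100% = reporter-only cells lacking LRH-1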
NCOA2 inhibitor – human SRC2 (NCOA2) inhibition. Q15596. HEK293 GAL4-SRC2 luciferase reporter, luminescence. inhibition, % at 9 µM. hit rate 0.17% among 370,000;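 active means inhibition above the mean inhibition of all tested compounds plus 3 SD, set per campaign, cut at about 52% in these data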;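 further: 0% = DMSO treated cells and 100% = cells given Gossypol at 36 µM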
VP16 Luc counter – inhibits VP16 reporter, flagging COUP-TFII antagonist hits | shares compounds with NR2F2 inh | HEK293 Gal4-VP16 luciferase reporter, luminescence | inhibition, % at 8.5 µM | hit rate 25% among 2,500 | AID 687007; in the data active means inhibition above about 13%
NR2F2 inh conf – COUP-TFII (NR2F2) inhibition, confirmation assay. AID 687008. HEK293 NGFI-A luciferase reporter, luminescence. shares compounds with NR2F2 inh. inhibition, % at 8.5 µM. hit rate 45% among 2,500;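 active means mean inhibition over three repeats above a set limit taken from the earlier primary screen, cut at about 38% in these data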;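 further: 100% = cells given the luciferase reporter alone without the COUP-TF2 vector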
An asterisk follows results filed as active; nt = no result shown.

SMILES	NR2F2 inh	SRC1 inh	SRC3 inh	LRH-1 inv ag	NCOA2 inhibitor	VP16 Luc counter	NR2F2 inh conf
CCCCOc1ncnc2c1[nH]c1ccc(F)cc12	55.9*	2.8	-2.0	9.1	-4.4	-83.9	28.8
CC1(C)C=Cc2ccc(O)c(C(=O)/C=C/c3ccccc3)c2O1	44.1*	nt	nt	nt	nt	17.9*	17.4
Cc1cc(=O)n(C)c2ccccc12	-20.4	6.0	-3.1	7.4	-28.1	nt	nt
CCN(C(=O)COC(=O)c1ccc(Sc2ncn[nH]2)c([N+](=O)[O-])c1)c1ccccc1	6.8	nt	nt	nt	-35.7	nt	nt
CCC(C)Oc1ccc(C(=O)Nc2ccc(CN3CCOCC3)cc2)cc1 (centres undefined)	40.0*	5.0	7.9	-4.5	7.1	-15.9	12.3
COC(=O)[C@]12C[C@H](CC(=O)N3CCSCC3)C(=O)N(CCc3ccc(OC)c(OC)c3)C1=C[C@H](COCc1ccccc1)O[C@@H]2C	-13.8	nt	nt	nt	4.6	nt	nt
CCCCOCCCNC(=O)C[C@H]1C[C@@]2(C(=O)OC)C(=C[C@H](C(C)C)O[C@@H]2C2CC2)N(CCC2=CCCCC2)C1=O	-5.6	nt	nt	nt	22.3	nt	nt
O=[N+]([O-])c1ccccc1/C=C/C=Nn1c(-c2ccc(F)cc2)n[nH]c1=S	13.1	nt	nt	nt	7.1	nt	nt
O=C(N/N=C/c1ccco1)C1CC1c1ccccc1 (centres undefined)	-23.3	11.3	-1.3	3.2	-0.5	nt	nt
CC(C)C[C@@H]1NC(=O)[C@H]2C[C@]3(c4ccccc4)c4ccccc4N[C@H]3N2C1=O	-4.2	nt	nt	nt	-1.2	nt	nt
COc1ccc(C(=O)Nc2ccc(C)c(S(=O)(=O)N3CCCCCC3)c2)cc1	45.9*	15.6	5.0	7.2	7.4	-0.2	19.7
CCOC(=O)C1CCN(C(=O)C(C)(C)NC(=O)Nc2ccc(C(F)(F)F)cc2Cl)CC1	20.8	nt	nt	nt	nt	nt	nt
O=C(Nc1ccc(OC(F)F)c(Cl)c1)Nc1ccc2c(c1)OCO2	-19.0	-13.4	-6.0	-41.6	-31.2	nt	nt
CN=C1NC(=O)/C(=C\c2cc(C)n(-c3ccccc3F)c2C)S1	-18.4	nt	nt	nt	nt	nt	nt
Cc1ccccc1CN1CCCCC(NC(=O)c2cccc(F)c2)C1=O (centres undefined)	5.1	nt	nt	nt	-23.5	nt	nt
Cc1scc(C(=O)N/N=C/c2ccc([N+](=O)[O-])o2)c1C	50.1*	13.8	-1.2	49.3	71.4*	57.3*	58.9*
O=C(CN1C(=O)c2ccccc2S1(=O)=O)c1ccc2c(c1)OCCCO2	100.1*	92.9*	92.9*	93.3*	92.6*	92.8*	108.8*
O=[N+]([O-])c1ccc(C[n+]2cccc3ccccc32)cc1	-5.0	2.1	4.2	12.1	-9.4	nt	nt
COc1ccc(-c2csc(NC(=O)COc3ccc(N(C)S(=O)(=O)c4ccc(C)cc4)cc3)n2)cc1	40.3*	-13.1	23.3	5.3	17.5	-13.8	24.7
COc1ccc(/C=C2\CC/C(=C\c3ccc(OC)c(OC)c3)C2=O)cc1OC	51.1*	45.1	51.5	6.8	64.7*	31.9*	49.5*
Cc1cc(=O)n2c3c(c4c(cc13)c(CN(C)C)cc(=O)n4C)OC2	78.2*	-13.3	-3.8	15.1	58.0*	-6.9	-1.1
Cc1cccc(C)c1OCc1cc(C(=O)N(Cc2c(C)nn(C)c2C)C2CC2)no1	50.8*	18.8	23.4	11.9	10.1	-0.4	32.3
Cc1cc(-n2c(C)cc(C(=O)CSc3ncnc4ccccc34)c2C)no1	53.9*	24.8	35.8	41.2	28.9	-3.6	60.0*
CCCCOc1ncnc2c1[nH]c1ccccc12	49.3*	-5.5	10.0	12.0	-8.4	-60.0	33.0
O=C(Nc1ccc(S(=O)(=O)Nc2ccccc2)cc1)c1ccc(CN2CCOCC2)cc1	69.0*	22.4	33.2	47.8	27.0	9.3	24.9
SMILES	NR2F2 inh	SRC1 inh	SRC3 inh	LRH-1 inv ag	NCOA2 inhibitor	VP16 Luc counter	NR2F2 inh conf
Cc1cc(Br)c(OCc2ccc(C(=O)N/N=C/c3ccc[nH]3)cc2)c(Br)c1	68.3*	-10.0	75.8*	90.6*	-40.8	28.9*	78.3*
C=CCn1c(COc2ccc(Cl)cc2)nnc1SCC(=O)c1ccc(-c2ccccc2)cc1	13.2	nt	nt	nt	0.7	nt	nt
Cc1ccc(-c2cc(-c3nnc4sc(Cc5cccs5)nn34)[nH]n2)cc1	18.9	nt	nt	nt	15.3	nt	nt
CC(C)Cc1ccc(CN2CCCC(NC(=O)c3ccnn3C)C2)cc1 (centres undefined)	45.7*	-1.2	11.8	5.5	23.2	-6.7	18.3
COC(=O)[C@]12C[C@H](CC(=O)N3CCCCC3)C(=O)N(Cc3cccc4ccccc34)C1=C[C@H](COCc1ccccc1)O[C@@H]2C	5.1	nt	nt	nt	-3.9	nt	nt
O=C(Nc1cccc(S(=O)(=O)N2CCCCCC2)c1)c1ccc(Cl)nc1	40.7*	11.9	11.4	5.8	20.7	-2.1	5.2
CC1CCc2nc(NC(=O)C3COc4ccccc4O3)sc2C1 (centres undefined)	63.6*	52.6	33.8	28.9	40.7	18.2*	56.7*
COc1ccc(CCNC(=S)N2CCC(C(=O)c3ccc(F)cc3)CC2)cc1OC	43.2*	-19.7	26.7	17.3	36.6	5.2	27.4
CCCCOCCCNc1ncnc2c1[nH]c1ccccc12	66.5*	17.7	28.5	44.3	-15.0	13.6*	63.3*
COC(=O)c1cc2c(c3c4cc(OC)ccc4n(S(=O)(=O)c4ccc(C)cc4)c13)C(=O)N(Cc1ccccc1)C2	7.9	nt	nt	nt	1.6	nt	nt
COC(=O)C1=C(C)N(Cc2ccccc2C(F)(F)F)C(=NCc2cc(OC)c(OC)c(OC)c2)NC1c1ccc(Cl)cc1 (centres undefined)	41.0*	nt	nt	nt	0.5	-9.7	-0.5
Cc1cc(NC(=O)c2ccc(NS(=O)(=O)c3ccc(C)c(C)c3)cc2)no1	5.1	nt	nt	nt	-13.8	nt	nt
CCCCNC(=O)C[C@H]1C[C@@]2(C(=O)OC)C(=C[C@H](COCc3ccccc3)O[C@@H]2C)N(Cc2cccc3ccccc23)C1=O	-2.1	nt	nt	nt	6.5	nt	nt
CCOC(=O)c1c(C)[nH]c(C(=O)OCC(=O)Nc2ccc(Cl)cn2)c1C	3.4	-8.2	-5.8	-3.6	-6.2	nt	nt
CCn1c2c(c(=N)c3c1CCC3)CCCC2	14.7	-2.2	-15.1	-1.7	-10.6	nt	nt
O=C(c1ccc(S(=O)(=O)c2cccc(Cl)c2)c([N+](=O)[O-])c1)N1CCN(c2ccccn2)CC1	45.3*	-0.9	19.1	1.7	28.1	21.4*	8.6
O=C(Cn1nc(-c2ccccc2)ccc1=O)NCCc1ccccc1F	-0.4	nt	nt	nt	-16.9	nt	nt
CC1(C)CC(N2CCCC2)=CC(=[N+]2CCCC2)C1	47.0*	34.3	-1.3	48.8	25.9	3.6	27.4
COc1ccc(CNC(=O)OC2CC3CC2[C@H]2CCCCN2C3)cc1 (some centres undefined)	-10.1	nt	nt	nt	-9.9	nt	nt
